Values joined by “and” are separate entries in the source; they are usually repeats but may differ in a detail not shown here. Equal entries are not always repeated. Results filed as inconclusive are left out. More than one record can exist for a structure, and the calls need not agree. Active and inactive are the calls of the source. The calls were made as follows, unless noted: active = hit-call score of the fitted dose curve at least 0.9, where 1 is the maximum; inactive = score below 0.9.
Key:
[1] = CCTE_Shafer_MEA_acute_spike_number: CCTE's Neural Acute Assay for Total Number of Spikes, Shafer Lab (AID 2284008);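 as to AC50: curve fitted for decrease in spike count so AC50 reflects inhibitors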
How it was run: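 Cortical neurons from rat, matured to DIV 13 or 15 on microelectrode arrays, are recorded at 37 C before and during 40-min exposure to 0.03-40 uM compound. Wells need >/= 10 active electrodes.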

[2] = CCTE_Shafer_MEA_acute_firing_rate_mean: CCTE's Neural Acute Assay for Mean Firing Rate, Shafer Lab (AID 2284009);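 also: analyzed for loss of signal so actives lower firing rate relative to DMSO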
How it was run: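 Rat cortical neuron cultures matured to DIV 13 or 15, equilibrated 20 min at 37 C, then recorded 40 min for baseline. Compound (0.03-40 uM) added and a further 40 min recorded; percent change in mean firing rate calculated per well.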

[3] = CCTE_Harrill_HTTr_Viability_MCF7: CCTE's 6-hour Cell Viability Assessment for the High-Throughput Transcriptomics (HTTr) Platform, in MCF-7 cells cultured in DMEM + 10% fetal bovine serum, Harrill Lab (AID 2284010)
How it was run: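 Propidium iodide exclusion, imaged by high-content analysis, gauged viability after a six-hour exposure across eight concentrations. Cells were MCF-7 grown in DMEM with 10% fetal bovine serum; fits run in both directions against DMSO.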

[4] = CCTE_Harrill_HTTr_Apoptosis_MCF7: CCTE's 6-hour Apoptosis Assessment for the High-Throughput Transcriptomics (HTTr) Platform, in MCF-7 cells cultured in DMEM + 10% fetal bovine serum, Harrill Lab (AID 2284011)
How it was run: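 Cells are dosed with test chemicals at eight concentrations and imaged 6 hours later for caspase-3/7 activity using a green fluorogenic detection reagent. Activity is fitted in both directions against DMSO controls.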

[5] = CCTE_Harrill_HTTr_CellCount_MCF7: CCTE's Cell Proliferation Assessment for the High-Throughput Transcriptomics (HTTr) Platform, Harrill Lab (AID 2284012; active = hit-call score of the fitted dose curve at least 0.9, where 1 is the maximum;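 also: cells exposed to compound for six hours; intended direction is loss of nuclei count meaning fewer cells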)
How it was run: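 Cell count from high-content imaging of Hoechst-labeled nuclei serves as viability/growth readout. Chemicals were applied to MCF-7 cells in eight concentrations for six hours, with fitting in both directions relative to DMSO.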

[6] = CCTE_Shafer_MEA_acute_burst_number: CCTE's Neural Acute Assay for Single-Electrode Bursts, Shafer Lab (AID 2284013)
How it was run: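 Percent change in single-electrode burst number per well, from 40-min recordings taken before and after adding compound (0.03-40 uM) to primary rat cortical neurons on MEA plates at DIV 13 or 15, 37 C.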

[7] = CCTE_Shafer_MEA_acute_burst_duration_mean: CCTE's Neural Acute Assay for Mean Burst Duration, Shafer Lab (AID 2284014);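 also: hits are decreases in mean burst duration relative to DMSO controls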
How it was run: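 Rat cortical cultures, DIV 13/15; 40 min baseline, then 40 min with compound (0.03-40 uM), 37 C. Spikes: 300-5000 Hz band-pass, 8x rms threshold. Read-out: % change in mean single-electrode burst duration, DMSO-referenced, loss direction.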

[8] = CCTE_Shafer_MEA_acute_per_burst_spike_number_mean: CCTE's Neural Acute Assay for Average Number of Spikes Per Burst, Shafer Lab (AID 2284015);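 also: hits are decreases in mean spikes per burst versus baseline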
How it was run: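 Primary rat cortical neurons on 48-well MEA plates, treated on DIV 13 or 15 at 0.03-40 uM. Spontaneous activity recorded 40 min before and 40 min after compound at 37 C; percent change in mean spikes per single-electrode burst per well, fitted in the loss direction versus DMSO.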

[9] = CCTE_Shafer_MEA_acute_interburst_interval_mean: CCTE's Neural Acute Assay for Mean Interburst Interval, Shafer Lab (AID 2284016);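 also: percent change of mean interburst interval versus each well's own pre-dose baseline; curves fitted for decrease in interburst interval relative to DMSO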
How it was run: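 Primary rat cortical neurons on 16-electrode MEA wells were recorded 40 min at baseline on DIV 13 or 15, then 40 min after compound (0.03-40 uM), at 37 C. Value is percent change in mean interburst interval per well, DMSO as negative control.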

[10] = CCTE_Simmons_MITO_max_resp_rate: CCTE's HepG2 Seahorse XF Respirometric Screening Assay at Maximal Respiratory State [uncoupled], Simmons Lab (AID 2284002); settings: actives raise or lower the signal
How it was run: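 Maximal respiration in HepG2 cells is recorded as OCR by Seahorse XF following FCCP injection. Compounds span 125 nM–100 uM final; activity is called in either direction against DMSO.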

Measured: AC50

CCc1cnc(C2=NC(C)(C(C)C)C(=O)N2)c(C(=O)O)c1 (stereo not drawn)
inactive: [1] | [2] | [3] | [4] | [5] | [6] | [7] | [8] | [9]

O=C(O)c1cc(Oc2ccc(C(F)(F)F)cc2Cl)ccc1[N+](=O)[O-]
inactive: [1] | [2] | [3] | [4] | [5] | [6] | [7] | [8] | [9]
active: [10] 32.9 µM

CON=C(C(=O)OC)c1ccccc1CON=C(C)c1cccc(C(F)(F)F)c1
active: [10] 7.03 µM | [1] 0.183 µM | [2] 0.183 µM | [6] 191 nM | [8] 0.767 µM | [9] 4.19 µM
inactive: [3] | [4] | [7]

C[N+]1(C)CCCCC1
inactive: [1] | [2] | [3] | [4] | [5] | [6] | [7] | [8] | [9]

C#CCC1=C(C)C(OC(=O)C2C(C=C(C)C)C2(C)C)CC1=O (stereo not drawn)
inactive: [3] | [4] | [8] | [9]
active: [10] 33.7 µM | [1] 27.4 µM | [2] 27.4 µM | [6] 13300 nM | [7] 15.5 µM

CN(C)[C@@H]1C(=O)C(C(N)=O)=C(O)[C@@]2(O)C(=O)C3=C(O)c4c(O)cccc4[C@@](C)(O)[C@H]3[C@H](O)[C@@H]12
inactive: [10] | [1] | [2] | [3] | [4] | [5] | [6] | [7] | [8] | [9]

CC[C@H](C)[C@H]1O[C@]2(C=C[C@@H]1C)C[C@@H]1C[C@@H](C/C=C(\C)[C@@H](O[C@H]3C[C@H](OC)[C@@H](O[C@H]4C[C@H](OC)[C@@H](NC)[C@H](C)O4)[C@H](C)O3)[C@@H](C)/C=C/C=C3\CO[C@@H]4[C@H](O)C(C)=C[C@@H](C(=O)O1)[C@]34O)O2
inactive: [4]
active: [10] 97.8 µM | [1] 4.95 nM and 26.8 nM | [2] 4.94 nM and 26.8 nM | [3] 50 µM | [5] 50 µM | [6] 7.43 nM and 28.2 nM | [7] 38.2 µM and 1.5 µM | [8] 26.5 nM and 1.5 µM | [9] 26.1 nM and 2.28 µM

CSC1=N[C@@](C)(c2ccccc2)C(=O)N1Nc1ccccc1
active: [10] 41 µM | [1] 5.8 µM | [2] 5.76 µM | [7] 32 µM | [8] 27.1 µM
inactive: [1] | [2] | [3] | [4] | [6] | [7] | [8] | [9]

CCC(=O)Nc1ccc(Cl)c(Cl)c1
active: [10] 27.3 µM
inactive: [3] | [4]

COP(=O)(OC)OC(Br)C(Cl)(Cl)Br (stereo not drawn)
inactive: [10] | [3] | [4] | [5]

FC(F)C(F)(F)OCC(Cn1cncn1)c1ccc(Cl)cc1Cl (stereo not drawn)
active: [10] 22.5 µM | [1] 5.94 µM | [2] 5.92 µM
inactive: [3] | [4] | [5] | [6] | [7] | [8] | [9]

CCOP(=S)(OCC)Oc1ccc2c(C)c(Cl)c(=O)oc2c1
inactive: [3] | [4] | [5] | [7]
active: [1] 1.85 µM | [2] 1.85 µM | [6] 1940 nM | [8] 3.98 µM | [9] 4.19 µM

CCCOCC(=Nc1ccc(Cl)cc1C(F)(F)F)n1ccnc1
active: [10] 15.4 µM | [1] 0.568 µM | [2] 0.571 µM | [6] 686 nM | [7] 6.29 µM | [8] 2.02 µM
inactive: [3] | [4] | [5] | [9]

CCOP(=S)(Oc1cnc(C(C)(C)C)nc1)OC(C)C (stereo not drawn)
active: [10] 50 µM | [1] 15.6 µM | [2] 15.5 µM | [8] 29.4 µM
inactive: [3] | [4] | [6] | [7] | [9]

COP(=O)(OC)C(O)C(Cl)(Cl)Cl (stereo not drawn)
inactive: [1] | [2] | [3] | [4] | [5] | [6] | [7] | [9]
active: [8] 2.15 µM

COP(=O)(NC(C)=O)SC (stereo not drawn)
inactive: [1] | [2] | [3] | [4] | [5] | [6] | [7] | [8] | [9]
active: [8] 0.124 µM | [9] 0.0544 µM

CC(C)N(C(=O)SCC(Cl)=C(Cl)Cl)C(C)C
inactive: [10] | [3] | [4] | [6] | [7] | [9]
active: [1] 8.85 µM and 5.81 µM | [2] 8.79 µM and 5.81 µM | [8] 20 µM and 8.68 µM | [9] 11.9 µM

CCOP(=O)(NC(C)C)Oc1ccc(SC)c(C)c1 (stereo not drawn)
active: [1] 10.2 µM | [2] 10.2 µM
inactive: [3] | [4] | [5] | [6] | [7] | [8] | [9]

O=[N+]([O-])c1cc(C(F)(F)F)c(Cl)c([N+](=O)[O-])c1Nc1ncc(C(F)(F)F)cc1Cl
active: [1] 0.351 µM | [2] 0.35 µM | [3] 21.5 µM | [6] 322 nM | [7] 1.59 µM | [8] 0.468 µM | [9] 1.14 µM
inactive: [10] | [4] | [5]

CCc1cccc(CC)c1N(COC)C(=O)CCl
active: [10] 13.8 µM
inactive: [3] | [4]

CC1(C(=O)Nc2ccc(O)c(Cl)c2Cl)CCCCC1
inactive: [3] | [4]
active: [10] 31.4 µM

C[Si](Cn1cncn1)(c1ccc(F)cc1)c1ccc(F)cc1
inactive: [3] | [4] | [5] | [7] | [9]
active: [10] 16.2 µM | [1] 4.69 µM | [2] 4.69 µM | [6] 4300 nM | [8] 7.68 µM

N#CSCSC#N
active: [10] 50 µM | [5] 92.6 µM | [9] 30.5 µM
inactive: [1] | [2] | [3] | [4] | [6] | [7] | [8]

CC(=NC#N)N(C)Cc1ccc(Cl)nc1
inactive: [1] | [2] | [3] | [4] | [5] | [6] | [7] | [8] | [9]
